# Source: PubChem
# Shown are actives, neighbours in structure and some others; about 2.3% of the full set was active somewhere.
# MITF TRPM1 inh: MITF TRPM1 promoter inhibition in SK-MEL-5 cells. inhibition, % at 12.5 µM. SK-MEL-5 TRPM1 promoter luciferase, 24 h. AID 488899. 0.83% of 330,000 active;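 active = mean inhibition across replicates of 60% or more, whatever share of single replicates reaches that level; inconclusive = some that reach 60%, reason not given; inactive = mean inhibition across replicates below 60%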
# Shn3 3UTR inh: inhibitors of Schnurri-3 3'UTR reporter in osteoblasts | Clone20 osteoblast Shn3 3'UTR firefly luciferase, 24 h | inhibition, % at 12.5 µM | 0.52% of 360,000 active;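 active = mean inhibition of at least 75% with every replicate also reaching 75%; inconclusive = mean inhibition at least 75% but some replicate below; inactive = mean inhibition below 75%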;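 also: 0% = median of neutral control wells and 100% = pilot-screen positive control compound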
# Jurkat NFkB inh: lowers PMA/ionomycin-induced NF-kB signal in Jurkat cells; AID 435003; PMA/ionomycin-induced NF-kB luciferase reporter, luminescence; inhibition, % at 4 µM; 0.53% of 330,000 active; in the data active = inhibition above about 50%
# Gli-Sufu antag: Gli-Sufu pathway antagonism; inhibition, % at 5 µM; 0.74% of 340,000 active; Sufu-KO-LIGHT fibroblasts, Gli luciferase reporter luminescence;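 active = inhibition above about 55%, limit read from the data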;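 also: 0% = DMSO-treated cells and 100% = wells with medium but no cells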
# 697 NFkB inh: inhibitors of the PMA/ionomycin-induced NF-kB reporter in 697 B cells; 697 B-cell NF-kB luciferase reporter, 16 h; inhibition, % at 4 µM; 0.33% of 330,000 active; in the data active = inhibition above about 35%
# EBV LMP1 NFkB: reduces LMP1-driven NF-kappaB luciferase signal; LMP1-induced NF-kappaB luciferase reporter cells, luminescence; inhibition, % at 12.5 µM; 0.69% of 350,000 active; in the data active = inhibition above about 41%; inconclusive = no clear call, values can overlap the other calls;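 also: 0% = neutral control wells and 100% = reference inhibitor control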
# Active calls of the source: *; ? = inconclusive; . = no result shown; ! = not confirmed by another sample.
SMILES,MITF TRPM1 inh,Shn3 3UTR inh,Jurkat NFkB inh,Gli-Sufu antag,697 NFkB inh,EBV LMP1 NFkB
CNc1ncnc(Sc2nc(N)nc3nc[nH]c23)c1[N+](=O)[O-],70.6*,-2.8,.,-17.7,.,-0.4
COc1ccc(NC(=O)c2cnc(SC)nc2C)c(OC)c1,-10.9,-2.6,-16.0,-5.1,1.4,10.0
CCN(CC)c1ccc(/C=C2\SC(=O)N(C(C)C)C2=O)o1,.,96.7*,3.8,-31.7,-33.3,.
CCOC(=O)C1(CCOC)CCN(CC(C)Cc2ccc3c(c2)OCO3)CC1 (configuration not stated),8.5,1.4,-5.3,28.3,1.2,7.9
O=C(NN1C(=O)C2C3C=CC(C4CC34)C2C1=O)c1ccccc1Cl (configuration not stated),0.6,8.0,-0.7,-4.0,-4.9,7.9
COC(=O)[C@@]1(Cc2ccc(F)cc2)[C@H]2c3cc(C(=O)N4CCCC4)n(CCCNc4ncc(C(F)(F)F)cc4Cl)c3C[C@H]2CN1C(=O)c1ccccc1,7.8,-102.8,29.6,3.7,9.7,45.4*
O=C(/C=C/c1ccc([N+](=O)[O-])cc1)c1ccccc(=O)c1O,69.2*,58.9,.,31.1,.,19.0
C=CCNC(=O)c1ccc(Cn2c(=S)[nH]c3cc4c(cc3c2=O)OCO4)cc1,-21.0,13.0,0.4,-2.5,-7.9,-1.2
CC(C)n1c(O)c(N=NC(=O)Cc2csc(N3CCOCC3)n2)c2ccccc21,19.8,-7.3,-3.2,-15.5,21.0,7.9
O=C(/C=C/c1ccccc1)C1C(=O)c2ccccc2C1=O,0.0,-32.2,-24.2,-51.2,-31.1,34.3
O=C(COC(=O)/C(=C/c1cccs1)c1cccs1)NC(c1ccccc1)c1ccccc1,70.8*,15.9,-2.6,6.4,14.3,-3.3
COc1cc(C(=O)OC(C)CN2C(C)CCCC2C)cc(OC)c1OC (configuration not stated),-0.6,0.1,-2.8,22.5,6.6,4.9
CC1CCCC(NC(=O)CN2C(=O)NC(c3ccccc3)(c3ccccc3)C2=O)C1C (configuration not stated),-17.8,-4.7,-0.9,8.6,19.2,-11.8
O=C(Nc1nc2c(s1)CCCC2)c1cccnc1,-34.7,-47.4,-97.8,-53.7,-76.5,-5.5
CS(=O)(=O)c1ccc2nc(NC(=O)c3cccc(NS(=O)(=O)c4ccc(F)c(F)c4)c3)sc2c1,8.9,8.6,-3.0,-7.7,-9.3,1.9
COc1ccc(C)cc1Nc1n[n+](-c2ccccc2)c(-c2cc(OC)c(OC)cc2Br)s1,9.6,10.5,-21.9,9.5,-0.5,4.6
Oc1c(CN2CCN(c3ccccc3)CC2)cc(Br)c2cccnc12,87.5*,91.6*,.,51.5,.,59.1*
CC(=O)c1cccc(NC(=O)c2oc(C)nc2C)c1,-9.2,-10.5,3.3,5.2,21.4,-7.4
O=C(NCCOc1ccccc1)c1ccc2c(c1)OCO2,58.6,-4.0,-48.5,-82.7,-145.9,65.7*
CCc1cc2c(=O)[nH]c(-c3ccccn3)nc2s1,32.0,53.9,45.9,58.2*,-180.1,32.4
Cc1ccccc1OCc1n(CC(=O)OC2CC(C)CCC2C(C)C)c2ccccc2[n+]1C (configuration not stated),97.4*!,5.9,15.1,50.1,-38.8,-4.3
COc1cc(C(=O)NCCc2ccc(S(N)(=O)=O)cc2)ccc1OCc1c(C)noc1C,-3.0,-11.2,0.5,-4.8,17.8,4.9
O=C(O)C1(Nc2ccccc2Cl)CCCC1,9.8,93.0*,.,6.3,.,0.7
Cc1ccc(-n2c(-c3ccc(Br)cc3)c[n+]3c2CCc2ccc4cccnc4c2-3)cc1,97.7*,91.1*,.,87.1*,.,35.6
N#C/C(=C\c1cn(Cc2cccc(F)c2)c2ccccc12)C(=O)NCc1ccco1,-14.8,-7.5,4.2,-10.5,11.4,-21.2
SMILES,MITF TRPM1 inh,Shn3 3UTR inh,Jurkat NFkB inh,Gli-Sufu antag,697 NFkB inh,EBV LMP1 NFkB
CNC(=O)OCc1nc(SSC(C)(C)C)n(C)c1COC(=O)NC,57.8,96.3*,.,41.9,.,12.7
COc1ccc(C(=O)/C(=C/N(C)C)S(=O)(=O)c2ccccc2)cc1,-88.0,-19.7,-41.5,-6.6,-7.6,-7.7
O=C(COC(=O)/C=C/c1ccc(OC(F)F)cc1)Nc1ccc2[nH]c(=O)[nH]c2c1,-10.5,97.5*,20.4,-4.5,13.6,-27.9
CN(C)CCOc1ccc(-c2c(-c3ccccc3)sc3ccccc23)cc1,61.0*,37.0,-8.5,12.3,12.6,-16.9
COc1ccc(Cn2c(SCc3cc(C)ccc3C)nc3cc(OC)c(OC)cc3c2=N)cc1,88.7*,95.9*,43.9,18.2,-17.1,?
COc1ccccc1C(=O)NCCC(=O)N(C)CC(=O)Nc1ccccc1Br,-12.4,8.5,12.2,-12.6,8.5,6.1
Cc1nc2sc(C(N)=O)c(N)c2c2c1CCCC2,18.9,15.2,-4.4,-20.0,-4.0,51.3*
O=C(Nc1ccc(OCC(=O)N2CCOCC2)cc1)c1ccccc1Cl,-39.4,-44.2,1.9,-48.8,-5.9,51.3*
CCOC(=O)N1CCN(C(=O)C2CCCN(S(C)(=O)=O)C2)CC1 (configuration not stated),-0.9,-0.1,7.7,17.3,27.0,-4.7
O=C(c1ccc(Cl)cc1)N1CCCCC(Sc2nnc(-c3ccc4c(c3)OCO4)o2)C1=O (configuration not stated),80.3*,70.0,42.2,35.6,26.2,74.8*
Cc1ccccc1-n1nnnc1Sc1nnnn1-c1ccccc1,78.4*,0.5,29.8,11.6,-74.3,55.4*
CCN(CC)c1ccc(/C=N/NC(=O)c2cccc(S(=O)(=O)Nc3ccccc3OC)c2)cc1,-19.9,4.1,-20.6,1.0,-7.0,-11.9
CCCn1c(SCC(=O)c2ccc3c(c2)OCCO3)nc2c1c(=O)n(C)c(=O)n2C,-9.4,-8.8,.,1.1,.,-12.7
CCOc1cc(/C=N/NC(=O)c2ccccc2-n2cccc2)ccc1O,-2.1,79.9,-4.9,-0.9,-31.4,70.6*
Cc1cccc(C2(c3cccc(C)c3)CC2C(=O)Nc2ccc([N+](=O)[O-])cc2O)c1 (configuration not stated),66.3*,73.3,-1.0,38.8,-30.5,39.1
CN(C)S(=O)(=O)c1ccc(Cl)c(C(=O)NCCNC(=O)c2cc(S(=O)(=O)N(C)C)ccc2Cl)c1,7.3,10.0,-1.5,34.0,-4.9,71.4*
CCc1nc(SCC(=O)Nc2nnc(CC)s2)c2c(=O)n(C)c(=O)n(C)c2n1,4.2,67.2,0.3,41.6,-16.2,8.4
Cn1cccc1C(=O)C(=O)Nc1ccc(Cl)cc1,-40.5,-67.6,-112.4,-84.8,-161.7,-19.4
CN(C(=O)c1ccccn1)C1(C(=O)NC2CCCCC2)CCCCC1,-6.3,-22.3,1.3,1.3,-3.9,1.4
O=C1c2ccccc2C(=O)c2c1oc(C(F)(F)F)c2C(=O)c1ccccc1,102.7*,91.1*,18.8,-11.4,-4.4,67.6*
COc1cc(NC2=Nc3cccc4cccc2c34)cc(OC)c1OC,-0.3,16.3,7.2,4.6,2.8,7.4
COc1ccc(Nc2cc(C)nc3ccc(OC)cc23)cc1,4.4,-37.0,-5.4,15.4,-47.5,-8.0
CCN(CC)CC(=O)Nc1ccc(-c2nc3cc(NC(=O)CN(CC)CC)ccc3o2)cc1,-17.1,0.0,-55.3,-19.7,-21.0,-49.2
COc1cc2c(cc1OC)C(C)N(C(=O)c1c(C)noc1C)CC2 (configuration not stated),2.6,-8.7,22.0,1.3,1.7,-4.7
Cn1c2ccccc2c(=O)c2cc(C#Cc3cccc(N)c3)ccc21,-80.4,-94.5,-27.6,-29.2,-18.7,52.4*
